Compounds with a hit are over-represented: about 2.3% of the library has one in this group of screens.
FUS suppressor – qHTS for Suppressors of FUS Proteinopathy: Primary screen using FUS-linked yeast assay. S. cerevisiae FUS-expressing, growth rescue, OD600, 24 h. Potency, µM (series often up to 76.6 µM), hits mostly activators. hit rate 0.24% among 390,000. AID 1347120, 2019;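 further: potency means the concentration at half of the fitted maximal effect; plate controls were DMSO vehicle for no effect and reference control for full effect; nearly all actives have a fitted effect of over 55% in size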
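Quantitative HTS measuring growth restoration of FUS-toxic yeast. Galactose-induced cells (OD 0.005) were exposed 24hr at 30C to compounds at several concentrations, then absorbance at 600 nm was recorded.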
TRPV1 agonist – HTS Assay for Compounds that Act as Agonists of the Vanilloid Receptor 1. hit rate 0.19% among 320,000. Transient receptor potential cation channel subfamily V member 1 (Homo sapiens), Q8NER1. AID 540275, 2011. activation, % at 8.33 µM. TRPV1-expressing cells, Fluo-8 calcium influx, agonist mode; in the data active means activation above about 80%; inconclusive means between about 30% and that limit; further: 0% is about no effect
Target sequence (Q8NER1 whole entry, looked up): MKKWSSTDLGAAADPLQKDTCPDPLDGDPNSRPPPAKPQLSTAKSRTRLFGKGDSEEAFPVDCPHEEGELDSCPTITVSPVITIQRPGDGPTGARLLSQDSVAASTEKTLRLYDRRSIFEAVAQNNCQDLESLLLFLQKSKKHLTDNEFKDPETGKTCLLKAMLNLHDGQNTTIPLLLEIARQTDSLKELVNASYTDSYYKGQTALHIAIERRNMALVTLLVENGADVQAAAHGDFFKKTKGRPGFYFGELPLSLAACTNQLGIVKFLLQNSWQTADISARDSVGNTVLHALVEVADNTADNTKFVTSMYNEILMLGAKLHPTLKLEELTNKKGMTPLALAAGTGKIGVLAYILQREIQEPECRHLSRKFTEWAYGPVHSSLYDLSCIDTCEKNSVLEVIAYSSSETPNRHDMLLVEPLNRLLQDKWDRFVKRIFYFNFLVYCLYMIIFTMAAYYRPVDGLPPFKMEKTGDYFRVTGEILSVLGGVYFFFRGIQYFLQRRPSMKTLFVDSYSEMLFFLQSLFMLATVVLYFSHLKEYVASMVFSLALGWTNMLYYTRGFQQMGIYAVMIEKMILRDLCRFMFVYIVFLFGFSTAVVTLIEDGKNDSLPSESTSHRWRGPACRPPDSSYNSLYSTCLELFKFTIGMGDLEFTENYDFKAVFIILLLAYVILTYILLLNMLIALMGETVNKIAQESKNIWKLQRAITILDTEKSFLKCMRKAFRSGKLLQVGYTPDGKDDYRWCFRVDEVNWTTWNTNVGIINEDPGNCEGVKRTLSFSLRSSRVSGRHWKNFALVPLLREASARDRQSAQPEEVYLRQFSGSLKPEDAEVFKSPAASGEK
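Cells expressing TRPV1 were dye-loaded with Fluo-8 and read kinetically: 10 s baseline, 3 min after compound (agonist portion), then 2 min after EC20 capsaicin (allosteric enhancer portion). Calcium-bound dye fluorescence at 480/520 nm.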
TRPV1 potentiator – HTS Assay for Compounds that Act as Potentiators of the Vanilloid Receptor 1. Transient receptor potential cation channel subfamily V member 1 (Homo sapiens), Q8NER1. TRPV1-expressing cells, Fluo-8 calcium influx, capsaicin EC20 potentiation. potentiation, % at 8.33 µM. hit rate 0.02% among 320,000. AID 540277, 2011; in the data active means potentiation above about 80%; inconclusive means between about 30% and that limit; further: 0% is about no effect
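TRPV1-expressing cells were cultured overnight at 35.5C and loaded with Fluo-8 calcium dye for 40 to 90 min at room temperature. After a 10 s baseline, compound was added and calcium influx was read kinetically for 3 min (ex 480/em 520 nm).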
ELG1 DNA repair – qHTS screen for small molecules that inhibit ELG1-dependent DNA repair in human embryonic kidney (HEK293T) cells expressing luciferase-tagged ELG1. hit rate 2.3% among 330,000. HEK293T ELG1-luciferase reporter, luminescence, 16 h; DNA damage induced by 5-fluorouridine. Potency, µM (highest dose often 46.1 µM), without a hit: at the top dose activity change, negative = inhibition, most hits filed as inhibitors; further: potency means the concentration at half of the fitted maximal effect; on the % scale 0 is the no-effect control and ±100 the full control effect; nearly all actives have a fitted effect of over 55% in size
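5-Fluorouridine DNA damage + compound/DMSO, 2,000 cells/well, 16 h, 37 °C/5% CO2. ONE-Glo, 30 min RT, luminescence. Readout = decrease in reporter signal.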
Giardia killer – Small Molecules that selectively kill Giardia lamblia: qHTS; hit rate 0.15% among 340,000; activity change, % at 7.66 µM, hits read low; Giardia lamblia trophozoite viability; in the data active means activity change below about -80%; inconclusive means between about -30% and that limit;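 further: parasites exposed to compound for two days anaerobically before the ATP read; on the % scale 0 is the no-effect control and ±100 the full control effect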
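Giardia trophozoites, 100 cells per well, were exposed to compounds for 48 hrs at 37 deg C under anaerobic conditions; viability was then read as ATP content by bioluminescence after 15-30 min at room temperature.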
* = called active by the depositor; i = inactive; ? = inconclusive; / = no result shown. Unless noted, the call rests on the fitted dose curve; in most records, active means well fitted curve in the direction sought with a large enough effect; inconclusive means small, poorly fitted or top-dose-only effect, or another doubt; inactive means no such curve, though single readings can be large; an effect the other way counts as inactive or inconclusive.

SMILES | FUS suppressor | TRPV1 agonist | TRPV1 potentiator | ELG1 DNA repair | Giardia killer
Cc1cccc(N=c2oc3cc(O)ccc3cc2C(N)=O)c1 | i | 0 | -8 | 4.6µM* | 16
O=C1C(Nc2ccccc2)=C(N2CCCCC2)C(=O)c2ccccc21 | i | 3 | -7 | ? | 16
CCN(CCNC(=O)c1ccc(C#N)cc1)c1cccc(C)c1 | i | 91* | -5 | -3% | -15
CCC(C(=O)NCCc1ccccc1)n1nc(C)c2sc3ccccc3c2c1=O (stereo not drawn) | i | / | / | / | /
CCCCCCCCN1C(=O)[C@@H](CC(=O)N2CCOCC2)C[C@@]2(C(=O)OC)C1=C[C@H](C(C)C)O[C@@H]2C1CC1 | 8.9µM* | / | / | / | /
Cc1ccccc1NC1=C/C(=N\S(=O)(=O)c2cccs2)c2ccccc2C1=O | i | 4 | 14 | 3.7µM* | -23
Cc1cccc(Cn2c(O)c(N=NC(=S)Nc3ccccc3F)c3ccccc32)c1 | i | -4 | 13 | 3.7µM* | -13
CC1=C(C(=O)OC2CCCCCC2)C(c2cccc(F)c2F)CC(=O)N1 (stereo not drawn) | i | / | / | / | /
Cc1noc(C)c1NC(=O)Nc1cccc2c1O[C@H](CN(C)C(=O)Nc1ccc3c(c1)OCO3)[C@@H](C)CN([C@H](C)CO)C2=O | i | / | / | ? | -11
COc1cc2c(cc1OC)CN(CC(=O)Nc1ccccc1C(=O)NC1CC1)CC2 | i | -2 | 0 | -10% | -12
C[C@H]1O[C@@H](n2c3ccc(Cl)cc3c3ccc4c5cc(Cl)ccc5[nH]c4c32)[C@H](O)[C@H](O)[C@H]1O | i | / | / | / | /
COc1ccc(/C=N/NC(=O)c2nc(-c3ccccc3)cc(-c3ccccc3)n2)cc1OC | i | 1 | 7 | 4.1µM* | -1
Cc1ccc(-c2nnc(Nc3ccc4c(c3)OCO4)c3ccccc23)cc1S(N)(=O)=O | i | 0 | 5 | 16µM* | -11
CCOc1cc(/C=N/Nc2nc(N3CCCC3)nc(N3CCCC3)n2)ccc1O | i | 0 | -12 | 12µM* | 13
CCOC(=O)N1CC=C2C(C#N)=C(N)C(C#N)(C#N)[C@H](c3ccc(OC(C)C)c(OCC)c3)[C@H]2C1 | i | 0 | 18 | 13µM* | 6
O=C(Cc1ccc(Cl)cc1)Nc1ncc([N+](=O)[O-])s1 | i | 5 | -15 | ? | -91*
O=C(/C=C/c1cccs1)Nc1cccc(NC(=O)/C=C/c2cccs2)n1 | i | 1 | 16 | 16µM* | 5
CCOC(=O)c1c(C)[nH]c(CCC(=O)NCc2ccc(OC)c(OC)c2)c1C | i | / | / | / | /
CCc1cn(C2CC(O)C(CO)O2)c(=O)[nH]c1=O (stereo not drawn) | i | -6 | 7 | ? | 13
COc1ccc(S(=O)(=O)NCC(c2ccco2)N2CCN(c3ccc(F)cc3)CC2)cc1 (stereo not drawn) | i | / | / | / | /
O=c1c2sc3ccccc3c2n(Cc2ccccc2Cl)c(=O)n1Cc1ccccc1 | i | / | / | / | /
O=C1C(N2CCOCC2)=C(n2nnc3ccccc32)C(=O)c2ccccc21 | i | -5 | 19 | 2.6µM* | -21
CCN1C/C(=C\c2cccc([N+](=O)[O-])c2)C(=O)/C(=C/c2cccc([N+](=O)[O-])c2)C1 | / | -1 | -5 | 3.3µM* | ?
CCCCn1c(SCc2nc3ccccc3s2)nc2cc(S(N)(=O)=O)ccc21 | 22µM* | 9 | -5 | 18µM* | 5
COc1ccc(-n2c(C)cc(/C=N/Nc3nc(N4CCOCC4)nc(N4CCOCC4)n3)c2C)cc1 | / | 2 | 1 | 8.2µM* | -2
SMILES | FUS suppressor | TRPV1 agonist | TRPV1 potentiator | ELG1 DNA repair | Giardia killer
CCOC(=O)c1cc(-c2ccccc2)n(CCC(=O)Nc2ccc(C(F)(F)F)cc2)c1C | i | / | / | / | /
COc1cc(C=Nn2c(-c3cc(-c4ccccc4)n[nH]3)n[nH]c2=S)ccc1OC(C)=O | i | / | / | / | /
CCOC(=O)N1CCN(CC(=O)Nc2nc3ccccc3s2)CC1 | i | 8 | -4 | -23% | 26
CCOC(=O)c1c(CN2CCOCC2)n(-c2ccccc2)c2cc(Br)c(OC)cc12 | i | -3 | 24 | ? | 2
O=S(=O)(c1ccc(-c2csc(-c3cccnc3)n2)cc1)N1CCCCC1 | ? | 15 | -4 | 23µM* | 7
O=C(CSc1nnc(-c2c[nH]c3ccccc23)o1)N(Cc1ccccc1)c1ccc(F)cc1 | i | 0 | 5 | 21µM* | -10
Cc1ccc2c(c1)N(C(=O)N1CCC(C(=O)NCCC3=CCCCC3)CC1)CC(C)O2 (stereo not drawn) | i | / | / | / | /
COc1cccc(CN2CCN(C(=O)c3ccc(-c4ccccc4)cc3)CC2)c1OC | ? | 10 | 0 | 18µM* | -5
COc1cc(OC)cc(C(=O)Nc2ccc3c(c2)CCCN3C(=O)c2cccs2)c1 | ? | -2 | -46 | ? | -19
CCCc1c(-c2cccc(Cl)c2)ncn1CCc1ccccc1OC | i | / | / | / | /
COc1cccc(/C=C2\Oc3cc(OCC(=O)N4Cc5ccccc5C[C@H]4C(=O)O)ccc3C2=O)c1 | 28µM* | -2 | 6 | 6% | -10
Cn1c(=O)c2c(nc(Br)n2Cc2c(F)cccc2Cl)n(C)c1=O | / | 2 | 3 | ? | /
COc1ccccc1-c1cc(NC=O)c2ncc(-c3cccc(C(C)=O)c3)n2c1 | i | / | / | / | /
CCOc1ccccc1NC(=O)Cc1coc2c(C)c(C)ccc12 | i | / | / | / | /
O=C(c1ccc(Br)cc1)N1CCC(c2nc3ccccc3s2)CC1 | i | / | / | / | /
CCc1cccc(NC(=O)c2cn3c4c(ccc(Cl)c4c2=O)OC(C)C3)c1 (stereo not drawn) | i | / | / | / | /
O=C(N/N=C/c1ccccc1)c1n[nH]c2c1CCCC2 | i | 83* | -19 | ? | -28
O=C(CCCOc1ccc(Cl)cc1Cl)Nc1ccccn1 | i | -2 | 11 | ? | 4
O=S(=O)(Nc1cccc2ncccc12)c1cccs1 | / | 4 | 4 | 4.1µM* | -11
Cc1ccccc1Cn1ccc(NC(=O)CCSc2nc(-c3ccco3)cc(C(F)(F)F)n2)n1 | i | 1 | 5 | ? | -16
CC(C)c1ccc(Nc2cc(C(=O)NCc3cccs3)c3ccccc3n2)cc1 | i | / | / | / | /
COc1cc(/C=N/NC(=O)c2ccc(CSc3nc4ccccc4[nH]3)cc2)cc(OC)c1OC | / | -3 | 24 | 7.3µM* | 8
COc1cc(/C=C/C(=O)OCC(=O)N2c3ccccc3NC(=O)C2(C)C)cc(OC)c1OC | i | -3 | 14 | 10µM* | -7

Screens deposited in PubChem by National Center for Advancing Translational Sciences (NCATS).
